PubChem BioAssay AID492953 (The Scripps Research Institute Molecular Screening Center, 2010)
About 4,200 (1.2%) of roughly 340,000 compounds were called active. Shown is part of a subset that was picked to be rich in actives. Values without a mark were called inactive.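 Rule for the calls: active = inhibition above the mean of all tested compounds plus 3 SD (cut at about 24% in these data); inactive = the rest.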

These molecules were tested against Platelet-activating factor acetylhydrolase IB subunit alpha2 (Homo sapiens) (UniProt P68402) (assay: inhibition of PAF acetylhydrolase 1b subunit 2 – biochemical, fluorescence polarization, human, primary screen (AID 492953;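 note: 0% = enzyme with DMSO and 100% = wells lacking PAFAH1B2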)). Conditions: recombinant PAFAH1B2, FP-rhodamine activity probe, at 3.39 µM, active compounds read high.
Chain of Platelet-activating factor acetylhydrolase IB subunit alpha2 (Homo sapiens) (P68402 whole entry, looked up): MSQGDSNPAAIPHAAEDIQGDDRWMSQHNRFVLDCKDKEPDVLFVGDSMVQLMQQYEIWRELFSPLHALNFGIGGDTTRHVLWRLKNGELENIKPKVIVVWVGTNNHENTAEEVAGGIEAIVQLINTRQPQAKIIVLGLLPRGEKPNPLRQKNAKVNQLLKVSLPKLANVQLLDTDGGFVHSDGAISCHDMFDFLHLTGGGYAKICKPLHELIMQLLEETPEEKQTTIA

SMILES | inhibition
CCCCc1nc2cc(C(=O)NCCc3cnn(C)c3)ccc2o1 | -4.49%
CC(=O)N1CCOc2ccc(S(=O)(=O)N3CCN(c4cccc(C(F)(F)F)c4)CC3)cc21 | 3.14%
O=C(COc1ccc(Cl)cc1)NCCS(=O)(=O)N1CCN(c2ccc(F)cc2)CC1 | 28.6% (active)
COc1ccc(-c2cc(=O)oc3cc(OCC(=O)N[C@@H](Cc4c[nH]c5ccccc45)C(=O)O)ccc23)cc1 | 4.23%
COc1ccc(S(=O)(=O)N2CCOC2CNC(=O)C(=O)NCc2ccncc2)cc1C (stereo not drawn) | 1.87%
CCCCN(C(=O)/C=C/c1ccco1)c1c(N)n(CC(C)C)c(=O)[nH]c1=O | -1.15%
CCc1nnc(NC(=O)c2cccc(S(=O)(=O)N(C)c3ccc(OC)cc3)c2)s1 | 10.2%
O=C(Nc1nccs1)c1cc(S(=O)(=O)N2CCOCC2)c(Cl)cc1Cl | -6.96%
COc1ccc(-c2cc(C(F)(F)F)nc(S(C)(=O)=O)n2)cc1OC | -1.46%
Cc1c(C)c2c(OCC(=O)NCCCO)cc3c(c2oc1=O)CCC(C)(C)O3 | 9.23%
O=[N+]([O-])c1ccc(NS(=O)(=O)c2ccccc2)c(Cl)c1 | 1.95%
O=C(CCC(=O)c1ccccc1)NCc1cccc(C(F)(F)F)c1 | 2.04%
CC(Oc1ccc(Cl)cc1)c1ccnn1S(C)(=O)=O (stereo not drawn) | 29.6% (active)
CCCc1cc(=O)[nH]c(SCc2cc(=O)oc3c(C)c(C)ccc23)n1 | -0.37%
COc1ccc(Br)cc1/C=N/Nc1ccc(S(=O)(=O)Nc2ccccc2C(=O)O)cc1[N+](=O)[O-] | 4.57%
CC1CC(=S)Nc2ccccc2N1Cc1ccccc1 (stereo not drawn) | 7.13%
CCC1(CC)Cc2ccccc2-c2nc(CCl)[nH]c(=O)c21 | 4.98%
NC(=O)COc1ccc(/C=N/NC(=O)C2CCCN2S(=O)(=O)c2ccc(Cl)cc2)cc1 (stereo not drawn) | 2.71%
CC(=O)N1CCC(C(=O)OCc2ccc(Cl)cc2)(c2ccccc2)CC1 | 7.86%
COc1cc(C(=O)NCC(=O)NCCSc2ccc(Br)cc2)cc(OC)c1OC | 18.7%
Cc1cc(=O)[nH]c(SCc2cccc(F)c2)n1 | 3.14%
CCn1c(CNC(=O)c2cc(OC)c(OC)c(OC)c2)cc2cc(C)ccc21 | 2.65%
CCOC(=O)c1c(NC(=O)CSc2nnc(CN3CCOCC3)n2C)sc2c1CCCC2 | -1.06%
O=C(CNC1CCCCC1)NCC1(c2ccccc2)CCCC1 | 26.9% (active)

SMILES | inhibition
O=C(CCNS(=O)(=O)c1ccc(Br)cc1)NCC1CCCO1 (stereo not drawn) | 7.29%
O=C(Cc1ccc(S(=O)(=O)N2CCOCC2)s1)Nc1ccc(Br)c(C(F)(F)F)c1 | -4.41%
COCC1CCCN(Cc2cn[nH]c2-c2cc3ccccc3o2)C1 (stereo not drawn) | -0.69%
COc1ccc(CCNC(=O)c2ccc(NC(=O)CC3SC(N4CCCCC4)=NC3=O)cc2)cc1OC (stereo not drawn) | 1.09%
CN(C)c1nc(N)nc(CSc2nnnn2-c2cccc3ccccc23)n1 | 1.2%
O=C(COc1ccccc1Cl)Nc1ccccc1C(=O)NC1CC1 | 0.96%
CCOC(=O)c1ccccc1OC(=O)Oc1ccccc1C(=O)OCC | 4.58%
O=C(NCCc1ccccc1)c1c[nH]c2ccc(F)cc2c1=O | 3.36%
CN(C(=O)c1ccc(NC(=O)Cc2cccc(NC(=O)C3CCN(C(=O)c4ccccc4)CC3)c2)cc1)C1CC1 | 4.32%
Cn1c(=O)oc2cc(S(=O)(=O)NCCC(=O)NCc3ccccc3Cl)ccc21 | -3.01%
COc1ccc(S(=O)(=O)NCCc2cc3ccc(C)c(C)c3[nH]c2=O)cc1 | 24.7% (active)
CCc1ccc(NC(=O)NC(C)c2ccc3c(c2)OCO3)cc1 (stereo not drawn) | 4.07%
Cc1cc(OC(=O)c2ccc(OC(C)C)cc2)c([N+](=O)[O-])c(=O)[nH]1 | 1.4%
Cc1ccc(CN(C)Cc2cc(=O)oc3cc(C)c(Cl)cc23)cc1 | 28.5% (active)
CCN(Cc1ccccc1)S(=O)(=O)c1cc2c3c(c1)CCN3C(=O)CC2 | 8.31%
Cc1nc2nc(C)c(NS(=O)(=O)c3ccc(C(C)(C)C)cc3)c(=O)n2[nH]1 | 16.3%
Cn1cc(C2OC(=O)c3ccccc32)c2ccccc21 (stereo not drawn) | 0.55%
Cc1cc[n+](-c2[nH]c(=O)sc2/C=N/NC(=O)c2ccccc2[O-])cc1C | 8.46%
O=C(CCC(=O)N1CCN(S(=O)(=O)c2ccc(Cl)cc2)CC1)NCc1cccc(C(F)(F)F)c1 | 26.5% (active)
CCOC(=O)c1ccccc1N1C(=O)C2Sc3[nH]c(=O)sc3C(/C=C/c3ccccc3)C2C1=O (stereo not drawn) | 1.84%
COc1ccc(CNC(=O)c2cc(=O)c3c(C)cc(C)cc3o2)cc1 | -0.18%
CCOC(=O)c1cccc(NC(=O)CCn2nnc3ccccc32)c1 | 1.37%
O=C1C(Cl)=C(Oc2ccccc2)C(=O)c2ccccc21 | 33.9% (active)
CCCC1NC(=S)NC(C)=C1C(C)=O (stereo not drawn) | -9.47%

SMILES | inhibition
Cc1ccc(S(=O)(=O)NCCNC(C)c2ccc(Br)cc2)cc1 (stereo not drawn) | 23%
O=C(NCC(c1cccs1)N1CCOCC1)c1cc(Cl)ccc1[N+](=O)[O-] (stereo not drawn) | 5.77%
O=C(CSc1nc(C2CC2)nc2ccccc12)Nc1cccc(O)c1 | -0.49%
C=CCOc1ccc(/C=N/n2cncn2)cc1OC | 6.27%
C=CC[C@@H](CC(=O)N[C@H](CO)Cc1ccccc1)C(=O)N[C@@H](COC(=O)[C@@H](CC=C)Cc1ccc(F)cc1)Cc1c[nH]c2ccccc12 | -1.64%
CCOC(=O)C1CCN(C(=O)Nc2ccc(Cl)cc2)CC1 | 2.4%
Cc1cc(Br)ccc1SCC(=O)OCC(=O)NCc1ccc2c(c1)OCO2 | 25.2% (active)
CCc1ccc2nc3sc(C(=O)Nc4nnc(CC)s4)c(N)c3cc2c1 | 32.2% (active)
O=C(C1CCN(CC2CCCCC2)CC1)N1CCCC1 | 0.2%
O=C1/C(=C\c2ccc(O)cc2)CCC1CNc1ccc(Cl)cc1 (stereo not drawn) | -1.51%
CCOC(=O)c1c(C)nc2c(c1C)c(=O)oc1ccccc12 | 4.46%
C=CCNC(=O)CCCOc1cccc(C)c1 | -2.13%
CCCCC(=O)NNC(=S)NC(=O)C(c1ccccc1)c1ccccc1 | 27.4% (active)
COCCSc1nnc(NC(=O)c2cc(OC)c(OC)cc2[N+](=O)[O-])s1 | 4.45%
CCOc1ccccc1N(CC(=O)NC1CCCCC1)C(=O)CCCC(=O)Nc1ccccn1 | 2.23%
CC(=O)Oc1ccc2c(c1)C(=O)c1ccccc1C2=O | 7.25%
Oc1ccc(N=Nc2nccs2)c(O)c1 | 35.3% (active)
O=C(O)CCSc1nnc(-c2ccccc2)n1-c1ccccc1 | 24.4% (active)
C/C=C/c1ccc(OCCCCN2CCC(C)CC2)c(OC)c1 | 2.16%
Cc1ccc(N(C(=O)c2ccc(CN3CCOCC3)o2)C(C(=O)NCCC(C)C)c2cccs2)c(C)c1 (stereo not drawn) | 2.55%
CS(=O)(=O)Nc1ccccc1N=C(c1ccccc1)c1ccccc1 | 5.79%
Cc1ccc(NC(=S)NCCc2ccc(Cl)cc2)c(C)c1 | 24.7% (active)
CCn1c(SCC(=O)NC2CC2)nnc1-c1ccccn1 | 8.43%
O=C1CCN(C(=S)NCCc2ccccc2)CC1 | 1.71%

SMILES | inhibition
COc1ccc(CN2CCN(C(=O)c3cc(C4CC4)nn3-c3ccccc3)CC2)cc1F | 2.17%
CC1=C(C(=O)OCC2CCCCC2)C(c2ccc(F)cc2)NC(=O)N1 (stereo not drawn) | 9.14%
COc1ccc(C2c3c(C)nn(-c4ccccc4)c3NC(=O)N2c2ccccc2)cc1 (stereo not drawn) | 0.39%
CCN(C(=O)COC(=O)c1cc(NS(=O)(=O)c2ccc(Cl)c([N+](=O)[O-])c2)ccc1O)C1CCCCC1 | 45.9% (active)
Cc1ccc(S(=O)(=O)N2CCC(C(=O)N[C@@H](C)C(=O)NCc3ccco3)CC2)cc1 | 4.6%
CCN(CC(=O)Nc1c(F)cccc1F)C(=O)c1ccc(-c2ccccc2)cc1 | 3.05%
O=C(CN1C(=O)NC(Cc2ccccc2)(Cc2ccccc2)C1=O)NCC1CCCCC1 | 24.3% (active)
CC(=O)CC(CC(=O)NC1CCCCC1)c1ccccc1 (stereo not drawn) | 5.22%
CC(Oc1ccc2c(-c3ccccc3)cc(=O)oc2c1)C(=O)NC(Cc1c[nH]c2ccccc12)C(=O)O (stereo not drawn) | 69.3% (active)
NS(=O)(=O)c1ccc(CCNC(=O)c2ccc(Cl)cc2[N+](=O)[O-])cc1 | -2.98%
CC(C)(C)NC(=O)c1cccc(NC(=O)Cc2ccc(Br)cc2)c1 | 28.1% (active)
CN(C)CCNC(=O)c1ccc(Cl)c2cc3ccccc3nc12 | -1.08%
CC(C)Cn1c(N2CCN(C(=O)/C=C/c3ccccc3)CC2)nc2ccccc21 | 28.8% (active)
Cc1cc(C)c(NC(=O)CN2CCOCCOCCOCCOCC2)c(C)c1 | 0.53%
Cc1cccc(NS(=O)(=O)c2ccc([N+](=O)[O-])cc2)n1 | 1.97%
O=C(NCCc1c[nH]c2ccccc12)c1cc2ccccc2oc1=O | 6.1%
Cc1ccc(C(=O)CN2C(=O)NC3(CCOc4ccccc43)C2=O)s1 (stereo not drawn) | -1.4%
Cc1ccc2c(O)c(Cc3ccccc3)c(=O)[nH]c2n1 | 0.81%
NS(=O)(=O)c1ccccc1NC(=O)c1c(O)c2ccccc2[nH]c1=O | 2.89%
CCc1c(C)n([O-])c2c([n+]1=O)CCCCC2 | 7.72%
CCOC(=O)c1c(NC(=O)CSc2nnc(C)c(=O)[nH]2)sc2c1CCC2 | 66.8% (active)
